# Assay outcomes deposited in PubChem by National Center for Advancing Translational Sciences (NCATS).
# Rows were chosen to be rich in hits. Some 2.9% of all compounds tested hit in one or more screens of this group.
# DRD3 agonist: activates the human D3 dopamine receptor; P35462; D3R DiscoveRx beta-arrestin cells, luminescence, 90 min; AID 652048; hit rate 0.58% among 410,000; max activation, %; in the data active = max activation above about 30%; also: 0% is about no effect
# Target sequence (P35462 whole entry, looked up): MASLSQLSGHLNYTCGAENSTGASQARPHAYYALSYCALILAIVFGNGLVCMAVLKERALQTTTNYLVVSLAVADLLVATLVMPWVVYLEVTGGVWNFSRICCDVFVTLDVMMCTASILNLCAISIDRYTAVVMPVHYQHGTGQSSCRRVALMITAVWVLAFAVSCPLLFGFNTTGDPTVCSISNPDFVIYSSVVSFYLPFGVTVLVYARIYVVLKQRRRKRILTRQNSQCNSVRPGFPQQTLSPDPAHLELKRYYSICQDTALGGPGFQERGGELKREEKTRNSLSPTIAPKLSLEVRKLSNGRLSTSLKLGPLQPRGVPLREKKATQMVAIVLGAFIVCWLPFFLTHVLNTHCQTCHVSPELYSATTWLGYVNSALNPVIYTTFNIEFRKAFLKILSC
#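 Agonist mode: compounds and dopamine controls were applied to plated cells for 90 min at 37 degrees C after an overnight attachment at 1500 cells/well. Luminescent read-out followed 30 - 60 minutes at room temperature with DiscoveRx detection reagent.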
# DRD3 antagonist: antagonists of human D3 dopamine receptor; P35462; D3R cells, DiscoveRx beta-arrestin luminescence, antagonist mode; stronger effect = lower value; max response, negative = inhibition, %; hit rate 2.5% among 360,000; AID 652054; in the data active = max response below about -50%; inconclusive = no clear call, values can overlap the other calls; also: % is scaled to controls: 0 for no effect and ±100 for the full control effect
#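 Cells plated overnight at 1500 cells/well, then exposed to library compounds with dopamine controls for 90 minutes at 37 degrees C. DiscoveRx reagent added for 30–60 minutes at room temperature; luminescence read, quantitative HTS format.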
# B2AR arrestin: beta2AR (human) beta-arrestin recruitment activity; Potency, µM (titrated, usually from 46.1 µM), inactives show top-dose activation, most hits filed as activators; beta-arrestin recruitment to beta2AR, cell-based reporter; P07550; hit rate 0.02% among 330,000;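 also: potency is read from the fitted curve at half-maximal effect; 0% = DMSO controls and full agonism = EC100 isoproterenol or metaproterenol; nearly all actives have a fitted effect of over 65% in size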
# a7 integrin act: activators of alpha7 integrin expression for muscular dystrophy | Potency, µM (highest dose often 38.3 µM), for the others: at the top dose activation, hits mostly activators | hit rate 0.064% among 350,000 | alpha7betagal myoblasts, beta-gal FDG fluorescence, 48 h;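 also: potency is read from the fitted curve at half-maximal effect; 100% = response of the positive control SU9516; nearly all actives have a fitted effect of over 60% in size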
#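 Alpha7betagal+/- myoblasts (passage 13) were plated 16-24 hr, then exposed to compounds (1:260 dilution of DMSO stock) for 48 hours at 37C. After MPER lysis, β-galactosidase reporter activity was read as FDG fluorescence (ex 480/em 540) after 30 minutes.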
# IDH1 R132H inh: blocks human mutant IDH1 R132H enzyme; O75874; IDH1-R132H enzyme, NADPH consumption, diaphorase/resazurin fluorescence; Potency, µM (series often up to 76.6 µM), inactives show top-dose activity change, negative = inhibition, usual class: inhibitors; hit rate 0.093% among 390,000; also: potency is read from the fitted curve at half-maximal effect; % is scaled to controls: 0 for no effect and ±100 for the full control effect; nearly all actives have a fitted effect of over 65% in size
#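 IDH1-R132H (0.5 ug/mL) preincubated 30 min with compound, then NADPH (0.016 mM) and alpha-KG (2 mM) added; 80 min at RT, pH 7.5. Remaining NADPH coupled via diaphorase/resazurin to fluorescence (540/590 nm); concentration-response curves normalized to no-enzyme control.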
# The depositor's hits bear a star; ? = inconclusive; · = no result given; ! = not active in a repeat. Unless noted, calls follow the shape of the dose curve; as a rule, active = well fitted curve in the direction sought with a large enough effect; inconclusive = small, poorly fitted or top-dose-only effect, or another doubt; inactive = no such curve, though single readings can be large; an effect the other way counts as inactive or inconclusive.
SMILES,DRD3 agonist,DRD3 antagonist,B2AR arrestin,a7 integrin act,IDH1 R132H inh
COc1ccc(N(CC(=O)NCCC(C)C)C(=O)c2snc(C(=O)NC3CCCCC3)c2N)c(OC)c1,-2,-21,-1%,10µM*,-4%
CC(C)Nc1ccc(Nc2ccnc3cc4ccccc4cc23)cc1,-26,-79*,0%,-69%,0%
O=C(NCCN1CCN(S(=O)(=O)c2ccccc2)CC1)C(=O)Nc1ccc(F)cc1,-10,-11,-1%,?,9%
COc1ccccc1-c1noc(CCC(=O)N2CCN(c3cc(C)ccc3C)CC2)n1,49*,64,0%,7%,1%
CCOc1ccc(/C=N/N(C)c2ccccc2)cc1OC,1,-54*,-1%,-4%,4%
CC(=O)N(c1cc(C)ccc1C)c1ccccc1[N+](=O)[O-],-7,4,·,13%,2%
CCCCS(=O)(=O)c1oc(-c2ccc(F)cc2)nc1S(=O)(=O)c1ccc(C)cc1,-14,·,·,·,-3%
COc1ccc(C(=O)NC2CC2)cc1OC1CCN(Cc2ccccc2)CC1,-2,-5,1%,3%,2%
CC(C)(C)n1nnnc1C(c1ccccc1)N1CCN(CCN2CCOCC2)CC1 (configuration not stated),4,17,·,·,·
C=CCN(C/C(=N\O)c1sc(C(=O)OCC)nc1C)c1cccc(Br)c1,63*,4,·,-43%,-5%
CCOc1cccc(N2CCN(CCNC(=O)Nc3ccc(C)cc3)CC2)c1C,59*,?,0%,-60%,0%
CCOC(=O)C1(CCOc2ccccc2)CCN(C(=O)c2ccc(-n3cccn3)cc2)CC1,0,0,0%,-10%,13%
Cc1c(Cl)cccc1NC(=S)NNc1ncc(C(F)(F)F)cc1Cl,-75,-75*,0%,-1%,-4%
COc1ccc(-c2noc(N3CCN(c4cccc(Cl)c4)CC3)n2)cc1OC,7,·,·,·,14%
CCC(C)C(=O)Nc1nc(C)c(-c2csc(Nc3cc(Cl)ccc3OC)n2)s1 (configuration not stated),48*,2,0%,-45%,-8%
C/C(=N\NC(=O)Cn1nc(C)c([N+](=O)[O-])c1C)c1ccc(Cl)s1,-2,-62*,1%,-23%,-5%
O=C(Nc1ccccc1)N1CCC(n2c(=O)[nH]c3ccccc32)CC1,1,-7,0%,6%,2%
CCOC(=O)c1c(NC(=O)C(C)Sc2cn(CCNC(=O)c3ccc(OC)cc3)c3ccccc23)sc2c1CCC2 (configuration not stated),6,·,·,·,-8%
CC/C(=N\Nc1ccccc1[N+](=O)[O-])c1ccc(O)cc1,-12,-57*,0%,0%,7%
COc1ccc(OC)c(-c2cc(C(=O)NCc3ccco3)no2)c1,-27,-54*,-1%,22%,19%
CCOC(=O)C1=C(Cc2ccc(Cl)cc2)C(=O)c2ccccc2C1=O,-20,-76*,0%,-57%,24%
Cc1cc(N)ccc1N1CCCC1,-7,-55*,0%,-22%,20%
Cc1cccnc1C(NC(=O)C1CCN(Cc2ccc(Oc3ccccc3)cc2)CC1)c1ccccc1 (configuration not stated),-22,-81*,·,·,·
CCCCn1c(=O)c2oc3ccccc3c2n(Cc2cccc(F)c2)c1=O,9,·,·,·,11%
CC1CN(CCCCOc2ccc(F)cc2)CC(C)O1 (configuration not stated),-18,-50*,0%,-11%,9%
SMILES,DRD3 agonist,DRD3 antagonist,B2AR arrestin,a7 integrin act,IDH1 R132H inh
CC(=O)Nc1ccc(NC(=O)c2cc([N+](=O)[O-])cc([N+](=O)[O-])c2)cc1,0,9,0%,-36%,14%
CC1CCN(CCCCOc2ccc(Br)cc2)CC1,-18,-52*,0%,-57%,-1%
Cc1cccc(-c2nc(Cn3c(SCc4cc(C)ccc4C)nc4ccncc43)c(C)o2)c1,-8,·,·,·,0%
COc1ccc([C@H]2CC(=O)C=C(c3ccccc3OC)C2)cc1OC,4,23,-3%,-14%,3%
CC(C)c1ccc(/C=C/C(=O)NC(=S)Nc2ccc(CN3CCOCC3)cc2)cc1,0,-9,0%,-4%,2%
O=C(N/N=C/c1ccc(Br)s1)c1c[nH]c2ccccc12,-21,-55*,-1%,-2%,-1%
COc1cnc(-c2ccccn2)nc1Oc1ccc(F)cc1F,-12,-9,0%,-18%,3%
CCc1noc(C)c1C(=O)N1CCN(c2cccc(Cl)c2)CC1,5,8,·,-16%,0%
Cc1cccc2cc(CN(C(=O)c3cccc(Cl)c3)c3ccccc3)c(=O)[nH]c12,1,·,·,·,12%
Nc1ccc(N)c([N+](=O)[O-])c1,-29,·,·,·,·
CC1=C(C#N)C(c2cn(-c3ccccc3)nc2-c2cccs2)C(C#N)=C(C)N1,33*,26,0%,22%,5%
CC(=O)c1ccc(N2CCN(C(=O)CCc3nnc4n(C)c(=O)c5sccc5n34)CC2)cc1,-2,·,·,·,27%
Clc1ccc(OCCOCCN2CCCCC2)c(Br)c1,-2,46,0%,4%,0%
CCCN(CCC)c1ncnc2c1cnn2-c1ccc(OC)cc1,34*,33,0%,15%,2%
COc1ccc(Nc2nc(Nc3ccc(OC)cc3OC)nc(N3CCOCC3)n2)c(OC)c1,40*,·,·,·,15%
CC(C)CCN(Cc1ccco1)C(=O)c1cc2c(Cl)nc3ccccc3c2s1,12,·,·,·,-3%
Cc1ccccc1CC1(CO)CCCN(Cc2nc(-c3cccs3)oc2C)C1 (configuration not stated),-2,-104*,0%,-21%,-2%
CC(=O)N[C@@H](CC(=O)N[C@@H](CCC(=O)O)C(=O)O)C(=O)O,-6,·,·,·,·
CC(C)C(=O)NC(c1ccccc1)c1cc([N+](=O)[O-])c2cccnc2c1O (configuration not stated),-19,-77*,0%,9%,?
CCCc1cc(NCCOCCO)n2c(nc3ccccc32)c1C#N,5,-57*,·,-2%,-6%
CCCCn1c(-c2cccc3ccccc23)nc2cc3[nH]c(=O)c(C(C)C)nc3cc21,3,-2,2%,-1%,-13%
Cn1c2cc([N+](=O)[O-])sc2c2cnn(Cc3ccccc3F)c(=O)c21,·,·,0%,·,·
